Tau fibril FP: blocks human tau fibril formation measured by polarization; 0.39% of 280,000 active; AID 1468; Potency, µM (series often up to 57.7 µM), inactives show top-dose activity, negative = inhibition, usual class: inhibitors; K18 P301L tau heparin fibrillization, Alexa594 FP, 6 h; P10636; note: potency is the fitted concentration of half-maximal effect; nearly all actives have a fitted effect of over 55% in size
Target sequence (P10636 561-689 P618L limits assumed): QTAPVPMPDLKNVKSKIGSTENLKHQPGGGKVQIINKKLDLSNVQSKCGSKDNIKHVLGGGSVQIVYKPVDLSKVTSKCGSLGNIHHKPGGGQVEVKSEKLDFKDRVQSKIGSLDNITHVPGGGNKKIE
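FP of Alexa 594-tau after heparin (20 uM) induction. Substrate: human K18 P301L, 15 uM unlabeled, 0.24 uM labeled. Buffer 100 mM sodium acetate pH 7. 6 hr, 37 C.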
FBPA coupling cs: inhibits coupling enzyme system, counter-screen for aldolase hits | AID 2472 | 0.67% of 290,000 active | coupling enzyme system counterscreen, AmpLite Red fluorescence | activity change, negative = inhibition, % at 58.2 µM, hits read low; in the data active = activity change below about -30%
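First, compound is pin-transferred into glyceraldehyde-3-phosphate coupling-enzyme reagent at 57.5 uM final and held 10 min at RT. Next, substrate, coupling system and AmpLite Red are added. After 20 min RT, fluorescence (525/598 nm) is read.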
Tau ThT inhib: blocks human tau fibril formation measured by thioflavin T | P10636 | recombinant tau K18 P301L, heparin-induced fibrillization, ThT fluorescence | Potency, µM (titrated, usually from 57.4 µM), inactives show top-dose activity, negative = inhibition, hits mostly inhibitors | 2.1% of 270,000 active; note: potency is the fitted concentration of half-maximal effect; nearly all actives have a fitted effect of over 55% in size
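In this qHTS, human K18 P301L tau is incubated with compound and heparin for 6 hr at 37 C, and Thioflavin T fluorescence then reports fibril load.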
USP1 inh: blocks the human USP1/UAF1 deubiquitinase complex. O94782. recombinant USP1/UAF1, Ub-Rhodamine cleavage fluorescence. Potency, µM (top dose mostly 57.1 µM), for inactives: top-dose activity change, negative = inhibition, actives largely listed as inhibitors. 0.23% of 390,000 active. AID 743255; note: potency is the fitted concentration of half-maximal effect; nearly all actives have a fitted effect of over 60% in size
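USP1/UAF1 complex (1 nM) preincubated 15 min at room temperature with compound, then Ub-Rho substrate (150 nM final) added. Kinetic fluorescence at 480/540 nm over 6 reads at 60 s intervals; 50 mM HEPES pH 7.8, 0.5 mM EDTA, 0.1 mg/ml BSA, 1 mM TCEP, 0.01% Tween-20.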
Tau fluor counter: counter-screen for tau fibril formation inhibitors. tau K18 P301L Alexa594 fluorescence, heparin fibrillization. Potency, µM (doses to about 57.7 µM), inactives show at the highest dose activity change, negative = decrease. 0.93% of 280,000 active. AID 1463; note: potency is the fitted concentration of half-maximal effect; nearly all actives have a fitted effect of over 55% in size
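Human tau K18 P301L (15 uM unlabeled, 0.24 uM Alexa 594-labeled) in 100 mM sodium acetate pH 7 with 20 uM heparin, 6 hr at 37 C. ThT 30 uM added, 1 hr ambient; Alexa 594 FP and total fluorescence read at 555/632 nm.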
Active calls of the source: *; [ ] = another dose, or the depositor's remark. Hits are enriched below; roughly 2.3% of the tested compounds scored in any of these assays. Unless noted, calls come from the whole dose curve; as a rule, active = well fitted curve in the direction sought with a large enough effect; inconclusive = small, poorly fitted or top-dose-only effect, or another doubt; inactive = no such curve, though single readings can be large; an effect the other way counts as inactive or inconclusive. % is set by controls: 0 for no effect and ±100 for the full control effect.

How did Nc1ccc(-n2nnnc2CN2CCOCC2)cc1 do in these assays?
Tau fibril FP: 3%; FBPA coupling cs: 4; Tau ThT inhib: -3%; USP1 inh: -10%; Tau fluor counter: -3%

How did CC(C)CCNC(=O)CN1C(=O)COc2ccc(S(=O)(=O)N3CCOCC3)cc21 do in these assays?
Tau fibril FP: 0%; Tau ThT inhib: 6%; USP1 inh: -25%; Tau fluor counter: 4%

Results for CC(C)C(=O)N1CCN(c2ccc(NC(=O)c3ccc([N+](=O)[O-])o3)cc2Cl)CC1 ?
Tau fibril FP: 0%; FBPA coupling cs: -10; Tau ThT inhib: inconclusive; USP1 inh: -4%; Tau fluor counter: -8%

What do the screens show for `COc1ccc(CNC(=O)Cn2c(=O)nc(-c3ccccc3)c3ccccc32)cc1OC`?
Tau fibril FP: -6%; Tau ThT inhib: -4%; USP1 inh: -23%; Tau fluor counter: 2%

What do the screens show for `CCCN(CCC)C(=O)CN1C(=O)CSc2ccc(S(=O)(=O)N3CCC(C)CC3)cc21`?
Tau fibril FP: 3%; Tau ThT inhib: -6%; USP1 inh: -3%; Tau fluor counter: -12%

How did O=C(Nc1ccc2c(c1)OCCO2)c1ccccc1Cl do in these assays?
USP1 inh: -23%

How did COc1ccc2[nH]c(N=Nc3ccccc3C)c(O)c2c1 do in these assays?
Tau fibril FP: 4%; FBPA coupling cs: 2; Tau ThT inhib: inconclusive; USP1 inh: -11%; Tau fluor counter: inconclusive

Results for COc1cc(/C=C/C(=O)N2CCCN(C(=O)/C=C/c3cc(OC)c(OC)c(OC)c3)CC2)cc(OC)c1OC ?
Tau fibril FP: 0%; FBPA coupling cs: -1; Tau ThT inhib: -3%; USP1 inh: -24%; Tau fluor counter: 5%

Results for CCCCn1c(NS(=O)(=O)c2ccc(C)cc2)c(S(=O)(=O)c2ccccc2)c2nc3ccccc3nc21 ?
Tau fibril FP: -15%; FBPA coupling cs: -53*; Tau ThT inhib: inconclusive; USP1 inh: 28µM*; Tau fluor counter: -8%

What do the screens show for `COC(=O)c1ccccc1NC(=O)Cn1c(=O)n(-c2ccc(Cl)cc2)c(=O)c2c(C)c(C)sc21`?
Tau fibril FP: -5%; Tau ThT inhib: -2%; USP1 inh: -8%; Tau fluor counter: -10%

Results for O=C(O)c1ccc(N/N=C/c2cn(Cc3ccccc3F)c3ccccc23)cc1 ?
Tau fibril FP: 0%; FBPA coupling cs: 15; Tau ThT inhib: 14µM*; USP1 inh: inconclusive; Tau fluor counter: inconclusive

What do the screens show for `CC(C)C(C(=O)O)N1C(=O)/C(=C/C=C/c2ccco2)SC1=S` (centres undefined)?
Tau fibril FP: 25µM*; FBPA coupling cs: -18; Tau ThT inhib: 13µM*; USP1 inh: inconclusive; Tau fluor counter: inconclusive

Results for COc1ccc(OC)c(N2C(=O)C(Cl)=C(N3CCOCC3)C2=O)c1 ?
Tau fibril FP: 25µM*; FBPA coupling cs: 3; Tau ThT inhib: 14µM*; USP1 inh: -15%; Tau fluor counter: inconclusive

Results for O=C(CSc1nc2c([nH]c3ccccc32)c(=O)n1-c1ccccc1)N1CCCCC1 ?
Tau fibril FP: 7%; Tau ThT inhib: -3%; USP1 inh: -15%; Tau fluor counter: -3%

How did Cc1ccc(C)c(NC(=O)CCCN2C(=O)COc3ccc(C)cc32)c1 do in these assays?
Tau fibril FP: -5%; Tau ThT inhib: -7%; USP1 inh: inconclusive; Tau fluor counter: -15%

What do the screens show for `CN(C)c1ccc(/C=C2\CCC/C(=C\c3ccccc3)C2=O)cc1`?
Tau fibril FP: -2%; FBPA coupling cs: 1; Tau ThT inhib: 2µM*; USP1 inh: 32µM*; Tau fluor counter: inconclusive

What do the screens show for `CC(=O)c1cccc(NC(=O)c2nc3ccccc3nc2N2CCCCC2)c1`?
Tau fibril FP: 0%; Tau ThT inhib: inconclusive; USP1 inh: -26%; Tau fluor counter: -22%

What do the screens show for `Oc1ccc(/C=N/Nc2cc(N3CCCC3)nc(N3CCCC3)n2)cc1O`?
Tau fibril FP: -13%; FBPA coupling cs: -37*; Tau ThT inhib: 25µM*; USP1 inh: -22%; Tau fluor counter: 16µM*[quencher]

What do the screens show for `Cc1cc(N)n2ncc(-c3ccc(Cl)cc3)c2n1`?
Tau fibril FP: inconclusive; FBPA coupling cs: 1; Tau ThT inhib: inconclusive; USP1 inh: -6%; Tau fluor counter: 14µM*[quencher]

Results for CS(=O)(=O)Oc1ccc2c(c1)O/C(=C\C=C\c1ccccc1)C2=O ?
Tau fibril FP: -7%; FBPA coupling cs: 4; Tau ThT inhib: inconclusive; USP1 inh: -19%; Tau fluor counter: inconclusive

How did CCOC(=O)CN1C(=O)S/C(=C/c2ccco2)C1=O do in these assays?
FBPA coupling cs: -2; USP1 inh: -17%

Results for O=S(=O)(O)CCS ?
Tau fibril FP: inconclusive; FBPA coupling cs: 1; Tau ThT inhib: 22µM*; USP1 inh: -4%; Tau fluor counter: -14%

What do the screens show for `CCN1/C(=C/c2ccc3ccccc3[n+]2CC)C=Cc2ccccc21`?
Tau fibril FP: -14%; FBPA coupling cs: -8; Tau ThT inhib: 3.2µM*; USP1 inh: inconclusive; Tau fluor counter: 12%

Results for O=C(CSc1oc(-c2ccc(F)cc2)nc1S(=O)(=O)c1ccc(Cl)cc1)c1ccccc1 ?
Tau fibril FP: inconclusive; Tau ThT inhib: 2%; USP1 inh: -21%; Tau fluor counter: -29%

What do the screens show for `COc1ccc(N=C2S/C(=C\c3ccc(N4CCOCC4)o3)C(=O)N2CCc2c[nH]c3ccccc23)cc1`?
Tau fibril FP: 6%; FBPA coupling cs: -1; Tau ThT inhib: 14µM*; Tau fluor counter: inconclusive

Results for Cc1cc(C)cc(OCC(=O)NC(Cc2c[nH]c3ccccc23)C(=O)O)c1 (centres undefined) ?
Tau fibril FP: 10%; Tau ThT inhib: -3%; USP1 inh: -17%; Tau fluor counter: 3%

How did O=C1NN(c2ccc(Cl)c(Cl)c2)C(=O)/C1=C/c1cccc(OC(=O)c2cccs2)c1 do in these assays?
Tau fibril FP: inconclusive; FBPA coupling cs: 8; Tau ThT inhib: 16µM*; Tau fluor counter: inconclusive

How did CC(/C=C/c1ccccc1)=N\Nc1nc(-c2ccccc2)cs1 do in these assays?
Tau fibril FP: 11%; FBPA coupling cs: -3; Tau ThT inhib: 7.9µM*; USP1 inh: -24%; Tau fluor counter: 11µM*[quencher]

Results for Cn1c(N=NC(=O)c2ccccc2)c(O)c2ccccc21 ?
Tau fibril FP: -9%; FBPA coupling cs: -2; Tau ThT inhib: 13µM*; USP1 inh: -21%; Tau fluor counter: inconclusive

How did COc1ccc(C(=O)n2nnc3ccccc32)cc1OC do in these assays?
Tau fibril FP: 9%; FBPA coupling cs: 0; Tau ThT inhib: -8%; USP1 inh: -5%; Tau fluor counter: 8%

Results for COc1ccc(/C=C/C(=O)NC(=S)Nc2cc([N+](=O)[O-])ccc2O)cc1OC ?
Tau fibril FP: inconclusive; FBPA coupling cs: 3; Tau ThT inhib: 1.6µM*; USP1 inh: -19%; Tau fluor counter: -14%

What do the screens show for `COc1ccc(CCNC(=O)C(=O)NCC(c2cccs2)S(=O)(=O)c2ccc(F)cc2)cc1` (centres undefined)?
Tau fibril FP: -5%; Tau ThT inhib: -2%; USP1 inh: -26%; Tau fluor counter: -15%

What do the screens show for `CN(C)c1ccc(NC(=O)c2ccc3nsnc3c2)cc1`?
Tau fibril FP: 5%; FBPA coupling cs: 0; Tau ThT inhib: 7.9µM*; USP1 inh: -2%; Tau fluor counter: -30%

Assay outcomes as filed in PubChem BioAssay.
